MITF inh – blocks human microphthalmia-associated transcription factor; O75030; AlphaScreen MITF homodimerization, bead proximity signal; inhibition, % at 2.6 µM; actives 0.91% (n = 650,000); in the data active = inhibition above about 50%;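 also: 0% = vehicle wells with protein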
Target sequence (O75030 whole entry, looked up): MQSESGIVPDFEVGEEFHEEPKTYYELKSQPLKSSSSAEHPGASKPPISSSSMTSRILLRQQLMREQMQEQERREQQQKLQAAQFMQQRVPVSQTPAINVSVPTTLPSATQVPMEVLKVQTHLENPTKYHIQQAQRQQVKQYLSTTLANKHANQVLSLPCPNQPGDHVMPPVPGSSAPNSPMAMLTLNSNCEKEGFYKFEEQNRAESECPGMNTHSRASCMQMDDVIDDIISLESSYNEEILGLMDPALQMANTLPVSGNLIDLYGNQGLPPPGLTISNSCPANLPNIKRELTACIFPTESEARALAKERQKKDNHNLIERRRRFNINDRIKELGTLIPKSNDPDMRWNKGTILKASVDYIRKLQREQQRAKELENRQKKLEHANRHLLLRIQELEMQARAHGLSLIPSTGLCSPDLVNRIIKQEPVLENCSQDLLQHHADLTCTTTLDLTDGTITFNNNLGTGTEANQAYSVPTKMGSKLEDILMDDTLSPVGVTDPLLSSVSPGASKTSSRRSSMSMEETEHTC
FBW7 act – human FBW7 E3 ligase activation, primary screen; Q969H0; AlphaScreen FBW7–phospho-cyclin E peptide binding, activator screen; normalized activity (activation), % at 26.1 µM; actives 0.13% (n = 650,000); in the data active = normalized activity above about 1.9%;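 also: purified mutant Fbw7 with reduced substrate affinity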
TEAD-YAP block – TEAD-YAP interaction inhibition; HEK-TIYL cells, TEAD-Gal4/YAP UAS-luciferase luminescence; inhibition, % at 9.12 µM; actives 1.4% (n = 640,000); AID 1259422; in the data active = inhibition above about 32%;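 also: 0% = median of test compound wells and 100% = reference inhibitor wells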
GPR151 activ – activates the human receptor GPR151 | actives 1% (n = 650,000) | activation, % at 11.2 µM | PathHunter beta-arrestin GPR151 cells, luminescence; in the data active = activation above about 4.9%;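 also: 0% = median of compound wells and 100% = cells with positive control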
* hit, by the source's call; . = no result given. Sampled rows, rich in hits. Any-hit rate of the full collection: about 3.5%.

SMILES | MITF inh | FBW7 act | TEAD-YAP block | GPR151 activ
O=C(c1ccccc1)N1CCN(C(=O)c2cccnc2)CC1 | 8 | 0 | 14 | 1
NC(=O)c1ccc(-c2nc(Nc3ccc(N4CCOCC4)cc3)c3[nH]cnc3n2)cc1 | -2 | 0 | 73* | 1
COc1ccc(S(=O)(=O)CCc2nnc(NC(=O)c3ccc(C(C)(C)C)cc3)s2)cc1 | 0 | 0 | -16 | 0
Cc1ccc(Nc2nc(N)c3ccccc3n2)cc1C | 19 | 0 | 55* | -6
CN(Cc1cc(Cl)c2cccnc2c1O)C1CCCCC1 | 37 | -1 | 83* | 3
COc1ccc(C2CC(=O)C3=C(C2)NC(C)=C(C(=O)OC(C)C)C3c2cccc(C)c2)cc1OC (stereo unspecified) | 4 | 0 | 52* | -1
CCC(C)C(NCc1cccc(Br)c1)C(=O)O (stereo unspecified) | -38 | 1 | -1 | -1
O=C(Nc1ccc2c(c1)CCCN2C(=O)c1cccs1)NC(c1ccccc1)c1ccccc1 | -1 | 0 | 45* | 0
Cc1sc2nc(SCC#N)[nH]c(=O)c2c1C | 1 | 1 | 46* | 0
COc1ccc(C2NC(=S)NC(C)=C2C(=O)c2ccccc2)cc1 (stereo unspecified) | 17 | 0 | 57* | -2
CC(C)c1nc2ccccc2n1CC(O)COc1ccc2ccccc2c1 (stereo unspecified) | 15 | 0 | -38 | -1
CC(C)c1nnc(C2CCN(C(=O)NCc3cccc4ccccc34)CC2)o1 | -2 | 2.0* | -3 | 4
c1ccc(COc2ccccc2OCCCCNCCN2CCOCC2)cc1 | -10 | 0 | -10 | 0
COc1ccc(NC(=O)/C(Cl)=C\c2ccccc2)cc1 | 23 | 0 | 45* | -2
COc1ccc(CCNc2nc(Nc3cccnc3)nc3c2ncn3-c2ccccc2)cc1 | 13 | 0 | 37* | -1
CCCOC(=O)/C(=C\c1ccc(O)cc1)NC(=O)c1ccccc1 | 5 | 0 | -39 | 0
CSc1ccc(-c2cc(=O)c3ccccc3o2)cc1 | 5 | -1 | -61 | -1
COc1cc(NC(=O)C(F)(F)F)c(OC)cc1NC(C)=O | 0 | 0 | 11 | 2
c1cc(-n2cnc3c(NC4CC4)nc(N4CCOCC4)nc32)cs1 | -1 | 0 | 56* | -1
Cc1nc(N)n(N)c(=O)c1CCCN1C(=O)c2ccccc2C1=O | 2 | 0 | -61 | -2
CCNC(=O)CCc1nc(-c2ccccc2C)no1 | 6 | 0 | -1 | -3
Cc1ccc(N2CCN(C(=O)CC(C)(C)CC3=NS(=O)(=O)c4ccccc4N3)CC2)c(C)c1 | 7 | 0 | 47* | 0
Cc1cc(C)cc(N=c2c([N+](=O)[O-])nn(-c3ccc4c(c3)OCCO4)n2O)c1 | 9 | 0 | -3 | 2
c1cc2[nH]snc2c2nc(C3CC3)nc12 | 18 | 0 | 38* | -1
CCN(CC)C(=S)SCc1cn2cccc(C)c2n1 | -3 | 0 | -12 | 1
SMILES | MITF inh | FBW7 act | TEAD-YAP block | GPR151 activ
Cc1n[nH]c(=O)nc1N/N=C/c1ccc(O)cc1O | 97* | -1 | 42* | -6
CCOc1ccc2nc(SCC(=O)Nc3cccc(C(C)=O)c3)[nH]c2c1 | -18 | 0 | -8 | 0
COc1ccc(Cl)cc1/C=N/NC(=O)c1ccc(C)nc1 | -3 | 0 | -2 | 1
O=C(NCCCN1CCOCC1)C(Cc1ccccc1)NS(=O)(=O)c1ccc(Cl)cc1 (stereo unspecified) | -1 | 2.4* | 1 | -1
Cc1cc(/C=C2\C(=N)N3N=C(C(F)(F)F)SC3=NC2=O)c(C)n1-c1ccccc1 | -12 | 0 | -1 | 0
CCOC(=O)Cn1c(=NC(=O)c2cc(=O)c3ccccc3o2)sc2cc(OC)ccc21 | 8 | 0 | -7 | 1
COC(=O)c1cnn2c(C(F)(F)F)cc(-c3ccc(C)cc3)nc12 | -4 | 0 | -10 | 0
COc1ccc(-c2cnc(SCC(=O)Nc3cccc(F)c3)n2C)cc1 | 8 | 0 | 33* | -1
Cc1nc(N2CCN(Cc3ccccc3)CC2)c2c3c(sc2n1)CCCC3 | -4 | 0 | -1 | 0
CCCCC/C=C\C=C\[C@@H](O)C/C=C\C/C=C\CCCC(=O)O | 7 | . | . | -1
Cc1ccc(CNc2nc3ccccc3n2C)cc1 | 19 | 1 | 75* | -8
c1cc(Cn2ccnc2)cc(Nc2nccc(-c3cncc(N4CCOCC4)c3)n2)c1 | -5 | -1 | 87* | 1
O=C(NCCc1ccc(O)cc1)c1ccnc(N2CCN(c3ccccn3)CC2)c1 | -7 | 0 | 45* | -1
COc1ccccc1C(=O)NCc1nnc(SCC(=O)N2N=C(c3cccs3)CC2c2ccc(F)cc2)n1CCc1ccccc1 (stereo unspecified) | 17 | 1 | 7 | 0
CCN(Cc1ccccc1)S(=O)(=O)c1cc(C(=O)Nc2ccc(F)c(F)c2)ccc1F | 11 | 0 | 59* | 1
CC(C)OC(=O)CSc1nnc(-c2cccnc2)n1C1CCCCC1 | 26 | 0 | 0 | 0
